Test results published in PubChem BioAssay (Tox21).
Inconclusive results are not listed. Entries that show only a call come without a potency. Activity calls are given as the source filed them. Calls follow the shape of the full dose curve.

target: Peroxisome proliferator-activated receptor gamma (Homo sapiens) (UniProt P37231); test: qHTS assay to identify small molecule antagonists of the peroxisome proliferator-activated receptor gamma (PPARg) signaling pathway (AID 743191); details: HEK293H PPARg-UAS-bla, beta-lactamase ratio, antagonist, 17 h; series mostly up to 62.6 µM; also: nearly all actives have a fitted effect of over 30% in size
From the text: U.S. Tox21 Program National Center for Advancing Translational Sciences [NCATS] NIH Chemical Genomics Center [NCGC] U.S. Environmental Protection Agency [EPA] National Institutes of Environmental Health Sciences [NIEHS] National Toxicology Program [NTP] U.S. Food and Drug Administration [FDA] Tox21 Assay Overview: The peroxisome proliferator-activated receptors (PPARs) are lipid-activated transcription factors of the nuclear receptor superfamily with three distinct subtypes namely PPAR alpha, PPAR delta (also called PPAR beta) and PPAR gamma (PPARg). All these subtypes heterodimerize with Retinoid X receptor (RXR) and these heterodimers regulate transcription of various genes. PPAR-gamma receptor (glitazone receptor) is involved in the regulation of glucose and lipid metabolism. To identify the compounds that inhibit PPAR-gamma signaling, GeneBLAzer PPAR gamma UAS-bla HEK293H cell line (Invitrogen, Carlsbad, CA, USA) containing a beta-lactamase reporter gene under control of an Upstream Activator Sequence (UAS) was used to screen the Tox21 compound library.
Tox21 Assay Protocol Summary: PPARg-bla cells were dispensed at 3000 cells/6uL/well in 1536-well black wall/clear bottom plates using a Multidrop Combi (Thermo Fisher Scientific, Waltham, MA) dispenser. After the assay plates were incubated at 37C and 5% CO2 for 5 h, 23 nL of compounds dissolved in DMSO, positive controls or DMSO only was transferred to the assay plate by a Pintool station (Kalypsys, San Diego, CA). The assay plates were incubated at 37C for 17 h. After 1 uL of LiveBLAzerTM B/G FRET substrate was added using a Bioraptr Flying Reagent Dispenser (FRD) workstation (Beckman Coulter, Indianapolis, IN, USA), the plates were incubated at room temperature for 1 h, and fluorescence intensity was measured by an Envision plate reader (PerkinElmer, Shelton, CT).

Chain of Peroxisome proliferator-activated receptor gamma (Homo sapiens) (P37231 whole entry, looked up): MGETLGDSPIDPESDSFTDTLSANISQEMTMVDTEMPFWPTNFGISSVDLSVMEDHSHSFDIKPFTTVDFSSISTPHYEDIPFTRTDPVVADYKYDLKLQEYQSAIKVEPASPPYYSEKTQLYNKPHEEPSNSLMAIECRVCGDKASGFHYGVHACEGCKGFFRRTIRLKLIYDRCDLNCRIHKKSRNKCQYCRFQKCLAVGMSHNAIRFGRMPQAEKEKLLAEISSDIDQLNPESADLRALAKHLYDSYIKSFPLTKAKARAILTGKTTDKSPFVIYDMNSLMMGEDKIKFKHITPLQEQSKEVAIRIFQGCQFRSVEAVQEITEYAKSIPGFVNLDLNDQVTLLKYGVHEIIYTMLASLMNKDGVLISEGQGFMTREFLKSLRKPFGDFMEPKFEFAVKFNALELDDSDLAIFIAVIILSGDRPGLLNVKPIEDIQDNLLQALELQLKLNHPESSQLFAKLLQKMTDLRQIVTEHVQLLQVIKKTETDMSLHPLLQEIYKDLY

| Structure (SMILES) | Potency |
| --- | --- |
| C=C[Si](OCCOC)(OCCOC)OCCOC | inactive |
| c1ccc2c(c1)ccc1ncccc12 | inactive |
| CN(C)C | inactive |
| Brc1nc2ccccc2s1 | inactive |
| CC(=O)Nc1ccc2c(c1)Cc1cc(NC(C)=O)ccc1-2 | inactive |
| [O-]/[N+](=N\O)c1ccccc1 | inactive |
| C=CCNCC=C | inactive |
| O=C1CCc2ccccc2O1 | inactive |
| Cc1ccc(C(C)(C)C)c(O)c1 | inactive |
| c1ccc2c(c1)[nH]c1ccccc12 | inactive |
| C/C=C/C(=O)N(CC)c1ccccc1C | inactive |
| ClC/C=C/CCl | inactive |
| O=C(O)CCCCCCCCCCCC(=O)O | inactive |
| COc1cc([C@H]2Oc3cc([C@H]4Oc5cc(O)cc(O)c5C(=O)[C@@H]4O)ccc3O[C@@H]2CO)ccc1O | inactive |
| Cc1ccc(C(C)(C)C)cc1 | inactive |
| CC(C)=CCO | inactive |
| CCCCCCC(C)O (stereo not given) | inactive |
| C=CN1CCCC1=O | inactive |
| Cc1ccc2c(c1)C(=O)OC2=O | inactive |
| CCc1cccc2c3c([nH]c12)C(CC)(CC(=O)O)OCC3 (stereo not given) | inactive |

| Structure (SMILES) | Potency |
| --- | --- |
| CNC[C@H](O)c1ccc(O)c(O)c1 | inactive |
| O=Cc1ccccc1C=O | inactive |
| CCO[Si](CCCNC(N)=O)(OCC)OCC | inactive |
| Oc1c(Cl)ccc(Cl)c1Cl | inactive |
| CC(C)(Oc1ccc(Cl)cc1)C(=O)O | inactive |
| CN(C)/N=N/c1nc[nH]c1C(N)=O | inactive |
| Cc1ccc(S(=O)(=O)NCl)cc1 | inactive |
| FC(F)(F)C(Cl)Br (stereo not given) | inactive |
| COC(=O)CC(=O)OC | inactive |
| [Na+] | inactive |
| CCCOCCO | inactive |
| C=CCCCCCCCCCC | inactive |
| O=C(O)c1ccc(O)cc1 | inactive |
| Nc1cc([N+](=O)[O-])ccc1C(=O)O | inactive |
| Cc1ccc(/C(=C\CN2CCCC2)c2ccccn2)cc1 | inactive |
| CCOC(=O)C(C)Oc1ccc(Oc2cnc3cc(Cl)ccc3n2)cc1 (stereo not given) | inactive |
| Nc1cc(Cl)c(N)c(Cl)c1 | inactive |
| c1ccc2ncccc2c1 | inactive |
| Cc1ccc([N+](=O)[O-])c(C)c1 | inactive |
| NC[C@H](O)c1ccc(O)c(O)c1 | inactive |
